Data: the supplement of paper PMC7411054
Structures can show the parent of a compound that is named as a salt.

Assays:
Conditions in all cases: treatment time: 24 h
HepG2-CANX-COX4 [1] = assay: lowest phenotypically active concentration; higher = less potent
Summary of the method: (§1)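 After 24 h at 0.3, 1, 3 or 9 µM, with four wells per treatment, fifteen gene-edited A549, HepG2 and WPMY1 reporter lines carrying BFP, GFP and RFP/FusionRed were imaged live. Each well's live-cell features were expressed relative to solvent control wells. Deviation required ≥3 of 4 wells past the 95th percentile of control Euclidean distances, and reproducibility a median replicate Pearson correlation over the 95th percentile of non-replicates. Phenotypic activity rested on both.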

HepG2-TUBA1B-RELA [2] = assay: as above
Summary of the method: as §1

WPMY1-GM130-SQSTM1 [3] = assay: as above
Summary of the method: as §1

WPMY1-TP53BP1-CLTA [4] = assay: as above
Summary of the method: as §1

A549-ACTB-RAB5A = assay: phenotypically active (imaging signature differs from DMSO and reproducible) at any of 0.3-9 uM (binary (1 = active, 0 = inactive)); higher = active
Summary of the method: as §1

A549-CANX-COX4 = assay: as above
Summary of the method: as §1

A549-GM130-SQSTM1 = assay: as above
Summary of the method: as §1

A549-TP53BP1-CLTA = assay: as above
Summary of the method: as §1

A549-TUBA1B-RELA = assay: as above
Summary of the method: as §1

HepG2-ACTB-RAB5A = assay: as above
Summary of the method: as §1

HepG2-CANX-COX4 [5] = assay: as above
Summary of the method: as §1

HepG2-GM130-SQSTM1 [6] = assay: as above
Summary of the method: as §1

HepG2-TP53BP1-CLTA = assay: as above
Summary of the method: as §1

HepG2-TUBA1B-RELA [7] = assay: as above
Summary of the method: as §1

WPMY1-ACTB-RAB5A = assay: as above
Summary of the method: as §1

WPMY1-CANX-COX4 = assay: as above
Summary of the method: as §1

WPMY1-GM130-SQSTM1 [8] = assay: as above
Summary of the method: as §1

WPMY1-TP53BP1-CLTA [9] = assay: as above
Summary of the method: as §1

WPMY1-TUBA1B-RELA = assay: as above
Summary of the method: as §1

HepG2-GM130-SQSTM1 [10] = assay: lowest phenotypically active concentration; higher = less potent
Summary of the method: as §1

SMILES | lowest phenotypically active concentration (HepG2-CANX-COX4 [1]) | lowest phenotypically active concentration (HepG2-TUBA1B-RELA [2]) | lowest phenotypically active concentration (WPMY1-GM130-SQSTM1 [3]) | lowest phenotypically active concentration (WPMY1-TP53BP1-CLTA [4]) | phenotypically active (A549-ACTB-RAB5A) | phenotypically active (A549-CANX-COX4) | phenotypically active (A549-GM130-SQSTM1) | phenotypically active (A549-TP53BP1-CLTA) | phenotypically active (A549-TUBA1B-RELA) | phenotypically active (HepG2-ACTB-RAB5A) | phenotypically active (HepG2-CANX-COX4 [5]) | phenotypically active (HepG2-GM130-SQSTM1 [6]) | phenotypically active (HepG2-TP53BP1-CLTA) | phenotypically active (HepG2-TUBA1B-RELA [7]) | phenotypically active (WPMY1-ACTB-RAB5A) | phenotypically active (WPMY1-CANX-COX4) | phenotypically active (WPMY1-GM130-SQSTM1 [8]) | phenotypically active (WPMY1-TP53BP1-CLTA [9]) | phenotypically active (WPMY1-TUBA1B-RELA) | lowest phenotypically active concentration (HepG2-GM130-SQSTM1 [10])
C[C@H](CCC(=O)O)C[C@H](C)C[C@H](C)C(=O)/C=C(\O)[C@H](C)C[C@H](C)C/C=C/[C@@H](C)[C@@H](O)[C@@H](C)[C@@H](O)C[C@@H]1CC[C@@](C)([C@H]2CC[C@@](C)([C@@H](C)O)O2)O1 [Ionomycin free acid] | 9 µM | 9 µM | 9 µM | 9 µM | 0 (inactive) | 1 (active) | 0 (inactive) | 0 (inactive) | 0 (inactive) | 0 (inactive) | 1 (active) | 0 (inactive) | 0 (inactive) | 1 (active) | 1 (active) | 1 (active) | 1 (active) | 1 (active) | 0 (inactive) | 
CN1CCC2=C[C@H](O)[C@H]3OC(=O)c4cc5c(cc4[C@H]3[C@@H]21)OCO5 [Hippeastrine hydrobromide] | 9 µM |  |  |  | 1 (active) | 0 (inactive) | 0 (inactive) | 0 (inactive) | 0 (inactive) | 0 (inactive) | 1 (active) | 0 (inactive) | 0 (inactive) | 0 (inactive) | 0 (inactive) | 0 (inactive) | 0 (inactive) | 0 (inactive) | 0 (inactive) | 
N#CC(C#N)=NNc1cccc(Cl)c1 | 9 µM | 9 µM | 9 µM | 3 µM | 1 (active) | 1 (active) | 1 (active) | 1 (active) | 1 (active) | 1 (active) | 1 (active) | 1 (active) | 1 (active) | 1 (active) | 1 (active) | 1 (active) | 1 (active) | 1 (active) | 1 (active) | 9 µM
C=C1[C@@H](C)[C@H]2[C@H](Cc3ccccc3)NC(=O)[C@]23OC(=O)C=C[C@H](O)CCC[C@@H](C)CC=C[C@H]3[C@@H]1O [Cytochalasin B] | 1 µM | 3 µM | 3 µM | 3 µM | 1 (active) | 1 (active) | 1 (active) | 1 (active) | 1 (active) | 1 (active) | 1 (active) | 1 (active) | 1 (active) | 1 (active) | 1 (active) | 1 (active) | 1 (active) | 1 (active) | 1 (active) | 1 µM
C[C@@H]1O[C@@H](O[C@H]2C[C@@H](O)[C@]3(CO)[C@H]4[C@H](O)C[C@]5(C)[C@@H](C6=CC(=O)OC6)CC[C@]5(O)[C@@H]4CC[C@]3(O)C2)[C@H](O)[C@H](O)[C@H]1O [Strophantine octahydrate] | ≤ 0.3 µM | ≤ 0.3 µM | ≤ 0.3 µM | ≤ 0.3 µM | 1 (active) | 1 (active) | 1 (active) | 1 (active) | 1 (active) | 1 (active) | 1 (active) | 1 (active) | 1 (active) | 1 (active) | 1 (active) | 1 (active) | 1 (active) | 1 (active) | 1 (active) | ≤ 0.3 µM
CN1[C@@H]2CC[C@H]1C[C@@H](OC(=O)C(CO)c1ccccc1)C2 (stereo not given in full) [Atropine sulfate monohydrate] |  |  |  |  | 0 (inactive) | 0 (inactive) | 0 (inactive) |  | 0 (inactive) | 0 (inactive) | 0 (inactive) | 0 (inactive) |  | 0 (inactive) | 0 (inactive) | 0 (inactive) | 0 (inactive) |  | 0 (inactive) | 
C[C@@H]1C[C@@H]([C@H](O)CC2CC(=O)NC(=O)C2)C(=O)[C@@H](C)C1 [Cycloheximide] | ≤ 0.3 µM | ≤ 0.3 µM | ≤ 0.3 µM | ≤ 0.3 µM |  | 1 (active) |  | 1 (active) |  | 1 (active) | 1 (active) | 1 (active) | 1 (active) | 1 (active) | 1 (active) | 1 (active) | 1 (active) | 1 (active) | 1 (active) | ≤ 0.3 µM
C=C1C/C(=C\C)C(=O)O[C@@H]2CCN3CC=C(COC(=O)[C@]1(C)O)[C@H]23 [Seneciphylline] |  |  |  |  | 0 (inactive) | 0 (inactive) | 0 (inactive) | 0 (inactive) | 0 (inactive) | 0 (inactive) | 0 (inactive) | 0 (inactive) | 1 (active) | 0 (inactive) | 0 (inactive) | 0 (inactive) | 0 (inactive) | 0 (inactive) | 0 (inactive) | 
CCN(CC)CCN1C(=O)CN=C(c2ccccc2F)c2cc(Cl)ccc21 [flurazepam] | 1 µM |  |  |  | 0 (inactive) | 0 (inactive) | 0 (inactive) | 0 (inactive) | 0 (inactive) | 0 (inactive) | 1 (active) | 0 (inactive) | 0 (inactive) | 0 (inactive) | 0 (inactive) | 0 (inactive) | 0 (inactive) | 0 (inactive) | 0 (inactive) | 
Cc1c(C(=O)c2cccc3ccccc23)c2cccc3c2n1[C@H](CN1CCOCC1)CO3 [WIN 55,212-2 mesylate] |  |  | 9 µM | 9 µM | 0 (inactive) | 0 (inactive) | 1 (active) | 0 (inactive) | 0 (inactive) | 0 (inactive) | 0 (inactive) | 1 (active) | 0 (inactive) | 0 (inactive) | 1 (active) | 1 (active) | 1 (active) | 1 (active) | 0 (inactive) | 9 µM
c1ccc([C@@H]2C[C@H]2NC2CCNCC2)cc1 [GSK LSD 1 dihydrochloride] |  |  | 9 µM |  | 0 (inactive) | 0 (inactive) | 0 (inactive) | 0 (inactive) | 0 (inactive) | 0 (inactive) | 0 (inactive) | 0 (inactive) | 0 (inactive) | 0 (inactive) | 0 (inactive) | 0 (inactive) | 1 (active) | 0 (inactive) | 0 (inactive) | 
COc1cc2c(cc1O)C[C@H]1c3c(cc(O)c(OC)c3-2)CCN1C [Boldine] |  |  | 1 µM |  | 0 (inactive) | 0 (inactive) | 1 (active) | 0 (inactive) | 1 (active) | 1 (active) | 0 (inactive) | 0 (inactive) | 0 (inactive) | 0 (inactive) | 0 (inactive) | 0 (inactive) | 1 (active) | 0 (inactive) | 0 (inactive) | 
O=C1C=C2C=C[C@@H]3C[C@@]2(O1)[C@H]1CCCCN31 [Securinine] |  |  |  |  | 0 (inactive) | 0 (inactive) | 0 (inactive) | 0 (inactive) | 0 (inactive) | 0 (inactive) | 0 (inactive) | 1 (active) | 0 (inactive) | 0 (inactive) | 0 (inactive) | 0 (inactive) | 0 (inactive) | 0 (inactive) | 1 (active) | 9 µM
C/C=C(/C)C(=O)O[C@H]1CC[C@@]2(C)[C@@H]3CC[C@H]4[C@]5(O)C[C@H](O)[C@@]6(O)[C@@H](CN7C[C@@H](C)CC[C@H]7[C@@]6(C)O)[C@]5(O)C[C@@]42O[C@]13O [Veratrine] |  | 9 µM |  |  | 0 (inactive) | 0 (inactive) | 0 (inactive) | 0 (inactive) | 0 (inactive) | 0 (inactive) | 0 (inactive) | 0 (inactive) | 0 (inactive) | 1 (active) | 0 (inactive) | 0 (inactive) | 0 (inactive) | 0 (inactive) | 0 (inactive) | 
C=C(C)[C@H]1Cc2c(ccc3c2O[C@@H]2COc4cc(OC)c(OC)cc4[C@@H]2C3=O)O1 [Rotenone] | ≤ 0.3 µM | ≤ 0.3 µM | 1 µM | ≤ 0.3 µM |  | 1 (active) |  | 1 (active) |  | 1 (active) | 1 (active) | 1 (active) | 1 (active) | 1 (active) | 1 (active) | 1 (active) | 1 (active) | 1 (active) | 1 (active) | ≤ 0.3 µM
CN1C(=O)CN=C(c2ccccc2)c2cc(Cl)ccc21 [diazepam] |  |  |  |  | 0 (inactive) | 0 (inactive) | 0 (inactive) | 0 (inactive) | 0 (inactive) | 1 (active) | 0 (inactive) | 0 (inactive) | 0 (inactive) | 0 (inactive) | 0 (inactive) | 0 (inactive) | 0 (inactive) | 0 (inactive) | 0 (inactive) | 
C[C@H]1CCCC=C[C@@H]2C[C@H](O)C[C@H]2[C@H](O)C=CC(=O)O1 [brefeldin-a] | ≤ 0.3 µM | ≤ 0.3 µM | ≤ 0.3 µM | ≤ 0.3 µM |  | 1 (active) |  | 1 (active) |  | 1 (active) | 1 (active) | 1 (active) | 1 (active) | 1 (active) | 1 (active) | 1 (active) | 1 (active) | 1 (active) | 1 (active) | ≤ 0.3 µM
O=C1NC(=S)N(c2cccc(Br)c2)C(=O)/C1=C/c1ccco1 | 9 µM | 9 µM | 3 µM | 9 µM | 0 (inactive) | 0 (inactive) | 0 (inactive) | 0 (inactive) | 1 (active) | 0 (inactive) | 1 (active) | 1 (active) | 0 (inactive) | 1 (active) | 1 (active) | 1 (active) | 1 (active) | 1 (active) | 1 (active) | 9 µM
CC[C@H]1CN2CCC1C[C@H]2[C@H](O)c1ccnc2ccc(OC)cc12 (stereo not given in full) [Hydroquinine hydrobromide hydrate] |  |  |  | 9 µM |  | 0 (inactive) |  | 0 (inactive) |  | 0 (inactive) | 0 (inactive) | 0 (inactive) | 0 (inactive) | 0 (inactive) | 0 (inactive) | 0 (inactive) | 0 (inactive) | 1 (active) | 0 (inactive) | 
CC(C)C[C@H]1C(=O)N2CCC[C@H]2[C@]2(O)O[C@](NC(=O)[C@@H]3C=C4c5cccc6[nH]c(Br)c(c56)C[C@H]4N(C)C3)(C(C)C)C(=O)N12 [bromocriptine] | 9 µM | 9 µM | 9 µM | 9 µM |  | 0 (inactive) |  | 1 (active) |  | 1 (active) | 1 (active) | 1 (active) | 1 (active) | 1 (active) | 0 (inactive) | 0 (inactive) | 1 (active) | 1 (active) | 0 (inactive) | 9 µM
C[C@]1(C(=O)O)CCC[C@]2(C)c3cc(O)ccc3CC[C@@H]12 [Podocarpic acid] |  |  |  |  |  | 0 (inactive) |  | 0 (inactive) |  | 0 (inactive) | 0 (inactive) | 0 (inactive) | 0 (inactive) | 0 (inactive) | 0 (inactive) | 0 (inactive) | 0 (inactive) | 0 (inactive) | 0 (inactive) | 
C[C@]12CC[C@H]3[C@@H](CCC4=CC(=O)CC[C@@]43C)[C@@H]1CC[C@@H]2O [testosterone] | 3 µM |  | 9 µM |  | 0 (inactive) | 0 (inactive) | 0 (inactive) | 0 (inactive) | 0 (inactive) | 0 (inactive) | 1 (active) | 0 (inactive) | 0 (inactive) | 0 (inactive) | 0 (inactive) | 0 (inactive) | 1 (active) | 0 (inactive) | 0 (inactive) | 
